According to the supplement of paper PMC10849652:
Of roughly 7,900 targets only a part is listed; those with a hit were picked by preference. About 0.6% of all pairs of compound and target were hits.

Tests used:
Experiment in all cases: log2 fold change, soluble protein after heating vs DMSO (PISA); higher = thermal stabilisation; K562 cells, 10 uM, 30 min; active = over 0.2 and 3.5 SD of the protein, either way, in both replicates (recomputed)
[1] = compound: C#Cc1cccc(Nc2ncnc3cc(OCCOC)c(OCCOC)cc23)c1 [erlotinib]
How it was run: (§1)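 K562 cells at 2×10^6 cells/mL were treated for 30 min with 10 μM compound, and aliquots were heated for 3 min over 48°C-58°C before pooling. Extraction used PBS with 0.5% NP-40 at 4°C, and soluble protein was the supernatant after 21,000xg for 90 min, measured by TMTpro 16plex LC-MS/MS with channel sums equalised. Thermal stability values, relative to control samples and from duplicates, are log2 fold changes.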

[2] = compound: C/C(=N\NC(=O)C1=CC(=CC=C1)S(=O)(=O)N2CCOCC2)/C3=C(C=CC(=C3)Cl)O
How it was run: as §1

[3] = compound: C1=CC(=C(C=C1Cl)C2=NC3=NC=CN=C3C(=N2)NC4=CC=NC=C4)F
How it was run: as §1

[4] = compound: C1=CC(=CC=C1C2=NC3=C(N2)C=C(C=C3)C(=O)N)OC4=CC=C(C=C4)Cl
How it was run: as §1

[5] = compound: C1=CC2=C(C=CC(=C2)/C=C\3/C(=O)NC(=NCC4=CC=CS4)S3)N=C1
How it was run: as §1

[6] = compound: C1=CC2=NC=CN=C2C=C1/C=C/3\C(=O)NC(=O)S3
How it was run: as §1

[7] = compound: C1=CC=C(C=C1)C2=NC(=C(N2)C3=CC=NC=C3)C4=CC(=C(C=C4)Cl)O
How it was run: as §1

[8] = compound: C1=CC=C2C(=C1)C3=NNC4=CC=CC(=C43)C2=O
How it was run: as §1

[9] = compound: C1CCN(C1)C(=O)NC2=CC=CC(=C2)NC3=NC=C(C(=N3)NCCC4=CN=CN4)Br
How it was run: as §1

[10] = compound: C1CN(CCC1(CC2=CC=C(C=C2)Cl)N)C3=NC=NC4=C3C=CN4
How it was run: as §1

[11] = compound: C1COCCN1CCN2C3=CC=CC=C3N=C2NC(=O)C4=CC(=CC=C4)[N+](=O)[O-] [IRAK-1-4 Inhibitor I]
How it was run: as §1

[12] = compound: C=CC(=O)N1CCC[C@@H](n2nc(-c3ccc(Oc4ccccc4)cc3)c3c(N)ncnc32)C1 [ibrutinib]
How it was run: as §1

[13] = compound: CC(=O)c1cnc2ccc(-c3cc(Cl)c(O)c(Cl)c3)nc2c1N[C@H]1CC[C@H](CN(C)C)CC1
How it was run: as §1

[14] = compound: CC(C)(C)Cn1c(N)nc2ccc(-c3[nH]c(C(C)(C)C)nc3-c3ccc(F)cc3)nc21 [ralimetinib]
How it was run: as §1

[15] = compound: CC(C)(O)CC(=O)NCCn1ccc2ncnc(Nc3ccc(Oc4cccc(C(F)(F)F)c4)c(Cl)c3)c21
How it was run: as §1

[16] = compound: CC(C)C1=C2N=C(C=C(N2N=C1)NCC3=CC=CC=C3)NCCCCCCN
How it was run: as §1

[17] = compound: CC(C)C[C@@H](C=O)NC(=O)[C@H](CC(C)C)NC(=O)[C@H](CC(C)C)NC(=O)OCc1ccccc1
How it was run: as §1

[18] = compound: CC(C)N(C[C@H]1O[C@@H](n2cnc3c(N)ncnc32)[C@H](O)[C@@H]1O)[C@H]1C[C@@H](CCc2nc3cc(C(C)(C)C)ccc3[nH]2)C1 [pinometostat]
How it was run: as §1

[19] = compound: CC1=C(C(CC(=O)N1)C2=CC=C(C=C2)C(F)(F)F)C(=O)NC3=C(C=C4C(=C3)C=NN4)F
How it was run: as §1

[20] = compound: CC1=C(C2=C(C=C1)C(=O)C3=CC=CC=C3N2CCCN)C
How it was run: as §1

Measured: log2 fold change

CETN2 (UniProt P41208)
Sequence of UniProt P41208 (P41208 whole entry, looked up): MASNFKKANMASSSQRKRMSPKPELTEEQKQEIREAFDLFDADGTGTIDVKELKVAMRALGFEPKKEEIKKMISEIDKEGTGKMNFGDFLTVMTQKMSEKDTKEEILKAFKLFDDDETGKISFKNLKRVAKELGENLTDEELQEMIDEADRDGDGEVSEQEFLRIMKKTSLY
inactive: [1] 0.121 | [2] -0.015 | [3] -0.002 | [4] 0.017 | [5] -0.058 | [6] 0.03 | [7] -0.058 | [8] -0.113 | [9] 0.039 | [10] 0.049 | [11] -0.067 | [12] 0.006 | [13] -0.019 | [14] -0.012 | [15] 0.074 | [16] 0.17 | [17] 0.043 | [18] 0.011 | [19] 0.075 | [20] -0.045

CCAR1 (UniProt Q8IX12)
Sequence of UniProt Q8IX12 (Q8IX12 whole entry, looked up): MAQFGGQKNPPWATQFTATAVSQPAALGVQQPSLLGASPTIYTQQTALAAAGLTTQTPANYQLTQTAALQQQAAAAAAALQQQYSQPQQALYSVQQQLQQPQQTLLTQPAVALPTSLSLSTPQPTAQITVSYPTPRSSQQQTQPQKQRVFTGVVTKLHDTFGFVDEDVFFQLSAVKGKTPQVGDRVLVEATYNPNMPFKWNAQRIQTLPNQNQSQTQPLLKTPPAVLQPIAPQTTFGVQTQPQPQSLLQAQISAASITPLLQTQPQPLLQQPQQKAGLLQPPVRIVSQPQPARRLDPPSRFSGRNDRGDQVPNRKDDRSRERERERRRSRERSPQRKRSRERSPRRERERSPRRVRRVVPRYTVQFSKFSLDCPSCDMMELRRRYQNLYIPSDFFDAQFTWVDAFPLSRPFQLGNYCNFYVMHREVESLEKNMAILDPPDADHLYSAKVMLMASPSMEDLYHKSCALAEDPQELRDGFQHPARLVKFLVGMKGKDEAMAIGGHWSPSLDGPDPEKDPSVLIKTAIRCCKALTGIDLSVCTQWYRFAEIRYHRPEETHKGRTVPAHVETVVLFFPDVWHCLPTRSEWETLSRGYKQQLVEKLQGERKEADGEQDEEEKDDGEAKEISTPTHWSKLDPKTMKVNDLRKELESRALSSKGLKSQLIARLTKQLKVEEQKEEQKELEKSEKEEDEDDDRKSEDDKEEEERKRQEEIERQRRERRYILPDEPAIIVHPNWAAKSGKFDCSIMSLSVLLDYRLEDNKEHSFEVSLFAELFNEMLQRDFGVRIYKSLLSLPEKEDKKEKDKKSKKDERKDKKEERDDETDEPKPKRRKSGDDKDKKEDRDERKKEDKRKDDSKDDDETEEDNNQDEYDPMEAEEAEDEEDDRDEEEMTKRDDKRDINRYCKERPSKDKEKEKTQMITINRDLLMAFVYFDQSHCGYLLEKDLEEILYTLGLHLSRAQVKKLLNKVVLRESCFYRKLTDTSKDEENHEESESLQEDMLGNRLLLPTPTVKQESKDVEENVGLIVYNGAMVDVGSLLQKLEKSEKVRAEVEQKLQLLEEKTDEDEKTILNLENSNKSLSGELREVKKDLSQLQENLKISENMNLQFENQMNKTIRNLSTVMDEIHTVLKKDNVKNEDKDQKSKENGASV
inactive: [1] 0.052 | [2] 0.057 | [3] -0.002 | [4] 0.014 | [5] 0.071 | [6] 0.039 | [7] -0.021 | [8] 0.024 | [9] 0.027 | [10] -0.085 | [11] 0.002 | [12] 0.003 | [13] -0.039 | [14] -0.012 | [15] -0.103 | [16] -0.168 | [17] 0.006 | [18] -0.009 | [19] -0.03 | [20] 0.209

CCNT1 (UniProt O60563)
Sequence of UniProt O60563 (O60563 whole entry, looked up): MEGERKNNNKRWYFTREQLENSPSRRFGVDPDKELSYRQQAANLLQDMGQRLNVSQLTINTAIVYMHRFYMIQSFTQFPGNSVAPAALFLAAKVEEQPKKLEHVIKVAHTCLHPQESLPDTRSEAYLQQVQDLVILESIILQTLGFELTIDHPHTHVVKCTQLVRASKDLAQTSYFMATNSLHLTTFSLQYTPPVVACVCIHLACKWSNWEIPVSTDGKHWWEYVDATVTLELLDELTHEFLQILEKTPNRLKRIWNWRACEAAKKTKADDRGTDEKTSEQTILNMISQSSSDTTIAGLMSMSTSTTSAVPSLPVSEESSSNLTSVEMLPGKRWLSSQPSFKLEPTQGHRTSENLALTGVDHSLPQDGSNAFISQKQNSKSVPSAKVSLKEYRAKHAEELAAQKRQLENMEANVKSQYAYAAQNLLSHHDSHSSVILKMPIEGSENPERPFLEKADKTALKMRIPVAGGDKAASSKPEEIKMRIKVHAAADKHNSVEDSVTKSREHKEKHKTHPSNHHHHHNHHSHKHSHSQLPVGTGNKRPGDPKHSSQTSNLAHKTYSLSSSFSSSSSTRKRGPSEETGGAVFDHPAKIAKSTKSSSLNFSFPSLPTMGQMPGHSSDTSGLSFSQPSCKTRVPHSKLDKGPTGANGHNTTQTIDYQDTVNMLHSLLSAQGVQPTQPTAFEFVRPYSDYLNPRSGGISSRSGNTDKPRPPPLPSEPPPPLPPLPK
active: [13] -0.603 | [16] -0.375
inactive: [1] -0.026 | [2] 0.036 | [3] -0.141 | [4] 0.047 | [5] -0.041 | [6] -0.05 | [7] -0.129 | [8] -0.084 | [9] -0.014 | [10] -0.059 | [11] -0.004 | [12] 0.001 | [14] 0.054 | [15] 0.042 | [17] 0.105 | [18] 0.213 | [19] -0.003 | [20] -0.112

CHCHD1 (UniProt Q96BP2)
inactive: [1] -0.034 | [2] -0.007 | [3] -0.048 | [4] 0.027 | [5] -0.135 | [6] -0.003 | [7] -0.057 | [8] 0.039 | [9] 0.022 | [10] -0.091 | [11] -0.071 | [12] 0.119 | [13] -0.009 | [14] -0.117 | [15] 0.026 | [16] -0.027 | [17] 0.037 | [18] -0.021 | [19] 0.08 | [20] -0.19

CPSF3 (UniProt Q9UKF6)
Sequence of UniProt Q9UKF6 (Q9UKF6 whole entry, looked up): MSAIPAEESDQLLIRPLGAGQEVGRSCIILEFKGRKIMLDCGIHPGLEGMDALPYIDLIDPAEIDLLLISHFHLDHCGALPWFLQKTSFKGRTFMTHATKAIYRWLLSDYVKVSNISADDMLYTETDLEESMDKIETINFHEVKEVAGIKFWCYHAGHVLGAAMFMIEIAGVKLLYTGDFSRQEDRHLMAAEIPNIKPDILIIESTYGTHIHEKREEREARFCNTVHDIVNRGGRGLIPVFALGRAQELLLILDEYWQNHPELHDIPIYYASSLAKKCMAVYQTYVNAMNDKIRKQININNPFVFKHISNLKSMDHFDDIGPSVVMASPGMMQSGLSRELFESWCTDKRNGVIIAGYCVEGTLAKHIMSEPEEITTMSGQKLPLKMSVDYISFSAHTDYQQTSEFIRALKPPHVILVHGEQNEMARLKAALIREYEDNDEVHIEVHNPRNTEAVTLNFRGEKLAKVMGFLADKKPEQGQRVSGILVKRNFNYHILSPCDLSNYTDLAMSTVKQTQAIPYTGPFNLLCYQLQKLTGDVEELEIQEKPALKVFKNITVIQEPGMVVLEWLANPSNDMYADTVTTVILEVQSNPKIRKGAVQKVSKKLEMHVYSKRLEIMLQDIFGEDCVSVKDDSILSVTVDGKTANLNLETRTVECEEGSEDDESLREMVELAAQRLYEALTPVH
inactive: [1] 0.006 | [2] 0.104 | [3] 0.028 | [4] 0 | [5] -0.003 | [6] 0.048 | [7] 0 | [8] -0.022 | [9] -0.005 | [10] -0.011 | [11] -0.044 | [12] -0.04 | [13] 0.026 | [14] -0.006 | [15] 0.028 | [16] -0.052 | [17] 0.035 | [18] 0.036 | [19] -0.025 | [20] -0.013

CERS2 (UniProt Q96G23)
Sequence of UniProt Q96G23 (Q96G23 whole entry, looked up): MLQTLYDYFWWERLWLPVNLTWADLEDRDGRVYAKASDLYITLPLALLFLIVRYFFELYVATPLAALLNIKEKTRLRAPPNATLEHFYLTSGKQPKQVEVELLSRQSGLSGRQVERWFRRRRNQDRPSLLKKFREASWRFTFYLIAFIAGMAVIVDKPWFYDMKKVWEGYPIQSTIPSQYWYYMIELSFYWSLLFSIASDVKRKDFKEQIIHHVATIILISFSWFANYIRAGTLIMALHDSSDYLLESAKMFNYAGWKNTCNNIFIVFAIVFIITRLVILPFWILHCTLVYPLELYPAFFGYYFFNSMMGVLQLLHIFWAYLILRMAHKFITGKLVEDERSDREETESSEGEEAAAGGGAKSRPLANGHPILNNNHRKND
active: [16] -0.425
inactive: [1] 0.032 | [2] 0.001 | [3] 0.013 | [4] 0.007 | [5] 0.004 | [6] 0.033 | [7] 0.01 | [8] -0.025 | [9] 0.074 | [10] 0.087 | [11] 0.06 | [12] -0.013 | [13] 0.125 | [14] -0.026 | [15] -0.176 | [17] 0.034 | [18] 0.042 | [19] 0.003 | [20] -0.04

CPSF7 isoform 3 (UniProt Q8N684)
Sequence of UniProt Q8N684 (Q8N684 whole entry, looked up): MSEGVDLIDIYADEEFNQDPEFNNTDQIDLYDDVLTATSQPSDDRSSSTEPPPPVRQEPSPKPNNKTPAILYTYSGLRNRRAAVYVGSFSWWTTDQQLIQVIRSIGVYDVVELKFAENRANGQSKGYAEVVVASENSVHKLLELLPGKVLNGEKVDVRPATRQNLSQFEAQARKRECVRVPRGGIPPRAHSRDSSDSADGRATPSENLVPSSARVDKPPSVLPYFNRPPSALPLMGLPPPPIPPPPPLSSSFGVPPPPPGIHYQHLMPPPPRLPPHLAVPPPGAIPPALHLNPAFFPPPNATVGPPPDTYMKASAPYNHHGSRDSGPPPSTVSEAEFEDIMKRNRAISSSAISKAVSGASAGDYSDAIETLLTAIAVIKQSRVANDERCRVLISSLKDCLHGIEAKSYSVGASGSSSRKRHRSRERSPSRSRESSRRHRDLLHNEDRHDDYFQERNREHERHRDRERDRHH
active: [13] -0.242 | [20] 0.236
inactive: [1] -0.035 | [2] 0.054 | [3] -0.015 | [4] 0.041 | [5] -0.001 | [6] 0.005 | [7] 0.01 | [8] -0.005 | [9] -0.035 | [10] -0.016 | [11] -0.037 | [12] 0 | [14] 0.003 | [15] -0.002 | [16] 0.02 | [17] -0.045 | [18] -0.028 | [19] -0.016

CALB1 (UniProt P05937)
Sequence of UniProt P05937 (P05937 whole entry, looked up): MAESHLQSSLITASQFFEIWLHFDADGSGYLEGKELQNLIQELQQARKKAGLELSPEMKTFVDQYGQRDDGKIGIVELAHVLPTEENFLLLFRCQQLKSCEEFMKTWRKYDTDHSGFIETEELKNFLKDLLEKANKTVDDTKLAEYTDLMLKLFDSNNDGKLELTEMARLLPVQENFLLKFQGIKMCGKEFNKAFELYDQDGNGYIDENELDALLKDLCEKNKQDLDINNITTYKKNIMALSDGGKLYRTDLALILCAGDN
inactive: [1] -0.011 | [2] -0.001 | [3] 0.067 | [4] 0.032 | [5] -0.033 | [6] 0.055 | [7] -0.01 | [8] 0.027 | [9] 0.019 | [10] -0.026 | [11] 0.016 | [12] -0.033 | [13] 0.017 | [14] -0.078 | [15] -0.052 | [17] -0.017 | [18] -0.043 | [19] 0.055 | [20] -0.148
active: [16] -0.245

CCDC82 (UniProt Q8N4S0)
Sequence of UniProt Q8N4S0 (Q8N4S0 whole entry, looked up): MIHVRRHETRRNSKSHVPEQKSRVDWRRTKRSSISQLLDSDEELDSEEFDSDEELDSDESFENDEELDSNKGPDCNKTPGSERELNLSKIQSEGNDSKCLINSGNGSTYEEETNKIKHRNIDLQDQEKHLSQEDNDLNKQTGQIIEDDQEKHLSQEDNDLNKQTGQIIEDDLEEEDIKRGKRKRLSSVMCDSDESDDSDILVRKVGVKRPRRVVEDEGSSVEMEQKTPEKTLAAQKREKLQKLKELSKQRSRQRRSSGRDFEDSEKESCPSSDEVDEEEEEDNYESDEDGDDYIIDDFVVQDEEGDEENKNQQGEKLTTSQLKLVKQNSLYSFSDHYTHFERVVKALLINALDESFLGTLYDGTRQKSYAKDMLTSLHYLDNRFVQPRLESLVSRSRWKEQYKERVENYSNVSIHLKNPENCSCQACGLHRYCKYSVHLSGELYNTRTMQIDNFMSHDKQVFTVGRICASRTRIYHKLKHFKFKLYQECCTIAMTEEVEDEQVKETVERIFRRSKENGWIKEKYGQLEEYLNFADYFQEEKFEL
active: [20] -0.65
inactive: [1] -0.08 | [2] 0.035 | [3] 0.011 | [4] -0.026 | [5] -0.01 | [6] 0.046 | [7] -0.022 | [8] -0.092 | [9] -0.004 | [10] 0.022 | [11] -0.041 | [12] 0.022 | [13] -0.07 | [14] -0.023 | [15] 0.012 | [16] 0 | [17] 0.028 | [18] -0.019 | [19] 0.108
